# BoNT A protease = inhibitors of Botulinum neurotoxin A light chain protease; inhibition, % at 10 µM; actives 0.17% (n = 360,000); multiplex microsphere protease substrate cleavage, flow cytometry
# Anthrax LF inh2 = blocks Bacillus anthracis lethal factor protease | P15917 | multiplex microsphere protease cleavage assay, LF | inhibition, % at 10 µM | actives 0.12% (n = 360,000)
# BoNT F protease = blocks Botulinum neurotoxin F light chain protease. inhibition, % at 10 µM. actives 0.22% (n = 360,000). Multiplex microsphere protease cleavage assay, flow cytometry; in the data active = inhibition above about 35%, passing the limit was not always enough; inconclusive = no clear call, values can overlap the other calls
# Bead autofluor = compound fluorescence in toxin protease inhibitor counterscreen; compound autofluorescence counterscreen, microsphere flow cytometry; active compounds read high; fluorescence intensity (concentration not given with the values); actives 3.1% (n = 360,000); AID 624483; in the data active = fluorescence intensity above about 16000; inconclusive = no clear call, values can overlap the other calls
# Numbers stand for hits; . = inactive; ? = inconclusive. An excerpt weighted towards active compounds, which were near 3.5% of everything screened. Rule as the data show it, unless noted: active = inhibition above about 30%; inconclusive = no clear call, values can overlap the other calls; inactive = below that.
SMILES,BoNT A protease,Anthrax LF inh2,BoNT F protease,Bead autofluor
CCOC(=O)c1oc2ccccc2c1NC(=O)c1ccc(S(=O)(=O)N(C)C)cc1,.,.,.,20341
CCNC(=S)N/N=C/c1ccc(OCC(=O)Nc2ccc(C)cc2)cc1,.,.,.,20930
COc1ccc2ccccc2c1CN1CCSCC1,.,.,?,.
Cn1cccc1C(=O)NS(=O)(=O)c1ccccc1Cl,?,.,.,.
COc1cccc(CNC(=O)Cc2ccc(OC)c(S(=O)(=O)N3CCOCC3)c2)c1,.,.,.,.
Cc1noc(C)c1CSc1nc2ccccc2c(=O)n1-c1ccc(Cl)cc1,?,.,.,22121
CCN(CC)S(=O)(=O)c1cccc(-c2nnc(SCC(=O)NC3CCCC3)n2N)c1,.,.,.,20557
COc1ccc(NC(=O)CN2CCC(C)CC2)cc1,.,.,.,17348
C=CCSc1nc(=O)n2cccc(C)c2n1,.,.,.,21125
O=C(O)c1ccc(F)c(S(=O)(=O)Nc2ccccc2Cl)c1,.,.,.,23288
C[C@H]1CN([C@@H](C)CO)C(=O)Cc2cc(NC(=O)C3CC3)ccc2O[C@H]1CN(C)Cc1ccc(C(=O)O)cc1,.,.,.,.
COC(=O)/C=C1\NCCSC1=O,.,.,.,17208
C=CCOC(=O)C1=C(C)OC(N)=C(C(=O)OCC)C12C(=O)N(CC(N)=O)c1ccccc12 (centres undefined),?,.,.,19254
CC1(C(=O)NS(=O)(=O)c2ccc(C#N)cc2)CCN1C(=O)c1cccc2ccccc12 (centres undefined),.,.,.,.
O=C(Cc1ccc(F)cc1)c1ccc(O)cc1O,.,.,.,19761
O=C(CSc1nnc2ccccn12)NNC(=O)c1ccccc1F,.,.,.,.
CC(C)C(=O)Nc1ccc2oc(-c3cc(F)c(F)cc3Cl)nc2c1,.,.,.,24150
Cc1cc(C)cc(C(O)c2ncc(-c3cccc(F)c3)[nH]2)c1 (centres undefined),.,.,.,.
C=CCOc1nc2c(c(=O)n(C)c(=O)n2C)n1Cc1ccccc1Cl,.,.,.,20534
COc1cccc(C=NN(C)c2c([N+](=O)[O-])cc(C(F)(F)F)cc2[N+](=O)[O-])c1O,.,.,.,.
Cc1ccc(NP(=O)(Nc2ccc(C)cc2)Oc2ccccc2)cc1,.,.,.,.
Cc1nnc(NC(=O)CSc2ncnc3scc(-c4ccccc4)c23)s1,?,.,.,21836
CCOC(=O)c1oc2ccccc2c1NC(=O)c1ccc2c(c1)OCO2,.,.,.,24146
CCOC1=C2[C@H](c3ccc(Cl)cc3)N(S(=O)(=O)c3ccc(C)cc3)C[C@H]2n2c(=O)n(-c3ccccc3)c(=O)n2C1,.,.,.,.
COCCOC(=O)C1=C(C)N=C2SCCC(=O)N2C1c1cccc(Br)c1 (centres undefined),.,.,.,17065
SMILES,BoNT A protease,Anthrax LF inh2,BoNT F protease,Bead autofluor
COCCCN1C(=O)N(c2ccc(F)cc2)C(=O)C1CC(=O)Nc1ccccc1 (centres undefined),.,.,.,.
Cc1cccc(NC(=O)c2ccccc2-c2ccccc2)c1,.,.,.,.
O=C(Cc1cccs1)Nc1nc(-c2ccc(F)cc2F)cs1,.,.,.,17771
O=C(Nc1ccc(S(=O)(=O)N2CCCCCC2)cc1)c1ccc(Br)o1,.,.,.,21567
CCOc1ccc(NC(=O)c2cc3c(=O)n(C)c4ccccc4c3n2C)cc1,.,.,.,18920
C=CCn1c(SCC(=O)Nc2ccc3c(c2)OCO3)nnc1-c1ccccc1,.,.,.,.
COC(=O)[C@@]1(C(C)C)N=C(c2cc(OC)c(OC)c(OC)c2)[C@]2(O1)C(=O)Nc1ccc(F)cc12,.,.,.,.
Cc1ccccc1NC(=O)c1ocnc1C,.,.,.,.
COc1ccccc1C1(CC(=O)N2CCCCC2)CCOC(C(C)C)C1 (centres undefined),.,.,.,16312
CNCC1(c2ccccc2)CCCC1,.,.,.,.
CCCCn1nnnc1C1(C)CCC(=O)N1Cc1cc(OC)ccc1OC (centres undefined),.,.,.,.
CC(C)c1nnc(SCc2ccc(CSc3nnc(C(C)C)n3N)cc2)n1N,.,.,.,.
CC(C)(C)n1c(O)c2n(c1=O)Cc1ccccc1N=C2c1ccccc1,.,.,.,.
Cc1cc(C)c(/C=C(\C#N)S(=O)(=O)c2ccccc2)[nH]1,.,.,.,.
COc1cc2ccccc2cc1C(=O)Nc1ccc(C)cc1,.,.,.,.
CC(=O)Nc1cccc(NC(=O)CSc2nnc(Cc3cccn3C)n2-c2ccc(F)cc2)c1,.,.,.,21922
Cc1cc(C)c(C(O)c2ncc(-c3ccccc3F)[nH]2)c(C)c1 (centres undefined),.,.,.,.
COc1ccc(CN2CCC3CC2c2cc(-c4cccc(C)c4)ccc23)cc1 (centres undefined),.,.,.,.
CC1=CN2C(c3cccc([N+](=O)[O-])c3)=NON(c3ccc(C)cn3)C2C=C1 (centres undefined),.,.,.,.
COc1ccc(N2C(=O)CC(n3cnc4ccccc43)C2=O)cc1 (centres undefined),?,.,.,22109
Cc1cc(C(=O)NCCCOC(C)C)c2ccccc2n1,.,.,.,22118
CC(=O)Nc1ccc(NC(=S)NC(=O)c2ccc([N+](=O)[O-])cc2)cc1,.,.,.,.
CCOC(=O)Cn1nnc(-c2ccc(S(C)(=O)=O)cc2)n1,.,.,.,23651
COc1ccc(/C=C/C(=O)c2ccncc2)c2ccccc12,45,.,.,.
Cc1[nH]c2ccccc2c1/C=C(\C#N)S(=O)(=O)c1ccccc1,.,.,.,20697
SMILES,BoNT A protease,Anthrax LF inh2,BoNT F protease,Bead autofluor
Cc1ccc(/C=N/n2nnnc2N)o1,.,.,.,.
C=CCn1c(SCC(=O)c2cccs2)nc2sc(CC)cc2c1=O,.,.,.,22827
CC(C)(C)c1nc(NCCN2CCOCC2)c2nnn(Cc3ccccc3Cl)c2n1,.,.,.,23490
c1cncc(-c2nn3c(Cn4nnc5ccccc54)nnc3s2)c1,.,.,.,16144
COC(=O)Cc1c(O)ccn(Cc2ccccc2OC)c1=O,.,.,?,.
O=C(CNC(=O)c1ccco1)Nc1ccc(S(=O)(=O)N2CCCC2)cc1,.,.,.,21490
O=C(N/N=C/c1ccc(N2CCOCC2)o1)c1cccc(C(F)(F)F)c1,.,.,.,24154
CC(C)C1Cc2c(C#N)c(N)sc(=S)c2CO1 (centres undefined),72.2,47.1,.,.
CCN(CC)c1c(C)nc2ccc(C(=O)Nc3cc(-c4ccccc4)ccc3OC)cn12,.,.,.,.
CCN(CC)CCNC(=O)c1c(O)c2cc(OC)c(OC)cc2[nH]c1=O,.,.,.,.

# Assay outcomes deposited in PubChem by NMMLSC.
